These results are taken from PubChem BioAssay AID894 (National Center for Advancing Translational Sciences (NCATS), 2007).

The structures appear in SMILES notation. About 6,500 (4.3%) of roughly 150,000 compounds were called active. Another 12% or so got no clear call; they are omitted. This is one part of a sample in which actives are shown more often than they occur. Values without a mark were called inactive. The call rests on the fitted dose curve; in most records, active means well fitted inhibition curve with a large enough effect (not every such curve was filed as active); inconclusive means small, poorly fitted or top-dose-only effect, or another doubt; inactive means no such curve, though single readings can be large or run the other way.
On the % scale 0 is the no-effect control and ±100 the full control effect; potency means the concentration at half of the fitted maximal effect.

15-hydroxyprostaglandin dehydrogenase [NAD(+)] (Homo sapiens), sequence (P15428 whole entry, looked up): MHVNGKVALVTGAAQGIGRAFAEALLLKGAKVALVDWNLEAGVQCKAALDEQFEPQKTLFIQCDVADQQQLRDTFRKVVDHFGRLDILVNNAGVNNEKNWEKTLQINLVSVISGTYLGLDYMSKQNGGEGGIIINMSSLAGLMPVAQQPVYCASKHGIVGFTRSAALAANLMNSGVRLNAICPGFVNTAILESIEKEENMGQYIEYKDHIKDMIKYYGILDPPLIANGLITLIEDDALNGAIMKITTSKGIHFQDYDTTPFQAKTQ

This assay deals with 15-hydroxyprostaglandin dehydrogenase [NAD(+)] (Homo sapiens) (UniProt P15428). Briefly: qHTS Assay for Inhibitors of HPGD (15-Hydroxyprostaglandin Dehydrogenase). Conditions: purified HPGD, NADH fluorescence kinetic, PGE2 substrate; activity change, negative = inhibition: active compounds read low. The method in brief:
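NADH formation kinetics: reaction with 30 uM PGE2 and 1 mM NAD+ (final), 20 nM enzyme, Tris-HCl pH 8 with Tween 20, after 15 min compound preincubation at room temperature. Fluorescence change, last versus first of five reads.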
Take `COc1ccc2c(c1)CCc1c(C(=O)N3CCc4ccccc4C3)noc1-2`: the Potency is 17.8 µM (active).

As for `CCCCC(O)(CCCC)C(=O)NN(C(=O)CCl)c1ccccc1`, the activity change, negative = inhibition is -6.18%.

Take `C=CCNCCCCOc1ccccc1`: the activity change, negative = inhibition was -5.77%.

Turning to `Cc1c(NC(=S)Nc2ccccc2)c(=O)n(-c2ccccc2)n1C`, the activity change, negative = inhibition was -3.36%.

On to `CC(=O)Nc1ccn(Cc2c(F)cccc2Cl)n1`, for which the activity change, negative = inhibition is -0.326%.

Regarding `C[C@@]12CCC(=O)C=C1CC[C@H]1C2[C@@H](O)C[C@]2(C)[C@@H]1CC[C@@]2(O)C(=O)COC(=O)C1CCCC1` (stereo not given in full), the activity change, negative = inhibition is 2.72%.

On to `Cc1ccc(N(CC(O)CN2CCCC2)S(=O)(=O)c2ccccc2)cc1` (stereo not given), for which the activity change, negative = inhibition was -2.29%.

Take `CC(C)(C)c1ccc(C(=O)CSc2ncn[nH]2)cc1`: the Potency was 25.1 µM (active).

`O=S(=O)(NCc1ccccn1)c1ccc(F)cc1`: the activity change, negative = inhibition is -6.74%.

Take `COC1=CCC2([N+](=O)[O-])CN(CC(=O)O)CC1([N+](=O)[O-])C2` (stereo not given): the activity change, negative = inhibition was -5.2%.

On to `O=C(O)C[C@@H]1NC(=O)[C@H](Cc2ccccc2)NC1=O`, for which the activity change, negative = inhibition is -8.82%.

Regarding `COC(=O)/C(C#N)=C/c1occc1C`, the activity change, negative = inhibition was -10.9%.

For `CCOC(=O)C1=C(C)NC(=O)N(C(C)=O)C1c1ccc(Cl)cc1` (stereo not given), the activity change, negative = inhibition was 0.0111%.

Turning to `CCN(CC)C(=O)CSc1nc2ccccc2o1`, the activity change, negative = inhibition is -23.4%.

As for `Cc1cccc(N2CCN(C(=O)/C=C/c3ccco3)CC2)c1C`, the activity change, negative = inhibition is -20.4%.

On to `CCN=C1S/C(=C\c2cc(Br)ccc2OCC(=O)OCC)C(=O)N1CC`, for which the activity change, negative = inhibition was 51.2%.

On to `CC(=O)c1c(Nc2ccccc2)sc(C(=O)c2ccccc2)c1C`, for which the activity change, negative = inhibition was -1.98%.

Regarding `COc1ccc(Cn2nnc3c(=O)[nH]c(C4CCN(C(=O)c5ccccc5Cl)CC4)nc32)cc1`, the Potency is 7.94 µM (active).

In the case of `N#Cc1ccccc1NC(=O)COc1c(Br)cc(Br)c2cccnc12`, the activity change, negative = inhibition is -10%.

As for `COc1ccc2c(c1)CCc1c(C(=O)N3CCCC3)noc1-2`, the Potency was 20 µM (active).

Consider `CN(CC(=O)Nc1ccc(S(=O)(=O)N2CCCC2)cc1)Cc1ccc(Cl)c(Cl)c1`, for which the activity change, negative = inhibition is -13.8%.

Consider `COc1cc2c3c(c1)/C(=C1/SC(=S)NC1=O)C(=O)N3C(C)(C)C=C2C`, for which the activity change, negative = inhibition is -26.1%.

Take `Cc1ccc(C(=O)NC(=S)NCCN2CCOCC2)cc1`: the activity change, negative = inhibition was -5.64%.

As to `Cc1cc(C)nc(SCc2ccccc2C#N)n1`, the activity change, negative = inhibition is -12.7%.

For the compound `O=C(Nc1ccccc1C(=O)NCCCn1ccnc1)c1ccc(Cl)cc1Cl`, the activity change, negative = inhibition is -7.71%.

Regarding `CCCCNC(=O)CSc1nc2ccc(NC(=O)CSc3nnc(N)s3)cc2s1`, the Potency was 5.01 µM (active).

Turning to `COC(=O)c1ccc(C(=O)OC)c(NC(=S)N2CCN(c3ccc(F)cc3)CC2)c1`, the activity change, negative = inhibition is -14.5%.

As to `CCN(CC)c1ccc2oc(=O)c(C)nc2c1`, the activity change, negative = inhibition was -16.7%.

With `O=C(NNc1ccccn1)c1ccc(Cl)nc1`, the activity change, negative = inhibition was -23%.

For the compound `CC/C=C\C/C=C\C/C=C\C/C=C\C/C=C\C/C=C\CCC(=O)NCCc1ccc(O)c(O)c1`, the activity change, negative = inhibition is -14.7%.

For the compound `COC(=O)C1=C(C)N(C)C(=S)NC1c1ccccc1` (stereo not given), the activity change, negative = inhibition is -10.8%.

As for `O=C(COC(=O)[C@H](Cc1ccccc1)NC(=O)c1cccs1)Nc1cc(F)ccc1F`, the activity change, negative = inhibition is 2.87%.

Regarding `CC1CCCN(c2ccc(C(=O)NCCc3ccccc3)cn2)C1` (stereo not given), the Potency was 17.8 µM (active).

Consider `OCCNCCOc1ccc(Cl)c(Cl)c1`, for which the activity change, negative = inhibition is -9%.

Regarding `C=CCn1c(CCNC(=O)c2cccs2)n[nH]c1=S`, the activity change, negative = inhibition was -27.1%.

Consider `Cc1ccc(C(c2nnnn2CS(=O)(=O)c2ccc(C)cc2)N2CCC(C(N)=O)CC2)cc1` (stereo not given), for which the activity change, negative = inhibition was -7.21%.

On to `Cc1cc(-c2n[nH]c(=S)n2/N=C/C(Br)=C/c2ccccc2)n[nH]1`, for which the Potency was 3.98 µM (active).

Take `O=c1c(O)c(Br)ccc2c(Br)c(O)c(O)c(O)c12`: the Potency was 15.8 µM (active).

Take `CCCC/C(C)=N/NC(=O)NC1CCCCC1`: the activity change, negative = inhibition is -6.12%.

For `CCOC(=O)C1=C(c2ccc(OC)cc2)C(=O)c2ccccc2C1=O`, the activity change, negative = inhibition is -6.53%.

As to `CCOC(=O)c1c(C)[nH]c(C(=O)NCc2ccccc2OC)c1C`, the activity change, negative = inhibition is -7.72%.

For the compound `COc1cc(OC)c(-n2c(C)cc(C=O)c2C)cc1Cl`, the Potency was 3.55 µM (active).

As to `COc1ccccc1N1CCN(C(=O)c2cc(-c3ccc(Cl)c(Cl)c3)on2)CC1`, the activity change, negative = inhibition is -13.7%.

As for `c1ccc(-c2noc(-c3cccs3)n2)nc1`, the activity change, negative = inhibition is -8.74%.

In the case of `O=C(CCn1c(SCC(=O)c2ccccc2)nc2ccccc2c1=O)NCc1ccc(F)cc1`, the activity change, negative = inhibition is -4.59%.

As to `COc1ccc(C)cc1NC(=O)C(OC(=O)c1cccc(S(=O)(=O)N(C)c2ccccc2)c1)c1ccccc1` (stereo not given), the activity change, negative = inhibition is -17.6%.

In the case of `Cc1ccc(C)c(OCC(=O)N2CCN(C(=O)c3ccco3)CC2)c1`, the activity change, negative = inhibition is 1.99%.

As to `COC(=O)c1cc2nc(-c3ccccc3)cc(C(F)(F)F)n2n1`, the activity change, negative = inhibition is -14.5%.

For the compound `Cc1cc(C(=O)OCC(=O)Nc2nnc(C(C)C)s2)c2ccccc2n1`, the activity change, negative = inhibition was -10.9%.

Turning to `c1ccc2c(c1)CSc1sccc1C2=C1CCNCC1`, the activity change, negative = inhibition was -1.18%.

As to `S=C(Nc1cccc(Cl)c1)Nc1ccc2cn[nH]c2c1`, the activity change, negative = inhibition was -14.3%.

On to `CCOc1ccc(/C=N/OCC(=O)NCc2cccs2)cc1`, for which the Potency was 15.8 µM (active).

In the case of `Cc1ccc(/C=N/NC(=O)CNC(=O)COc2ccccc2)o1`, the activity change, negative = inhibition is -5.29%.

As to `CC(=O)N/C(=C/c1ccc(OC(F)F)cc1)C(=O)O`, the activity change, negative = inhibition was -3.55%.

Regarding `COc1cc(NC(=S)NNC(=O)CC(C)C)c(OC)cc1Cl`, the Potency is 31.6 µM (active).

With `COc1ccc2c(Cl)c(C(=O)NCc3ccco3)sc2c1`, the Potency is 14.1 µM (active).

`O=C(NCCCO)/C(=C\C=C\c1ccccc1)NC(=O)c1ccccc1Cl`: the activity change, negative = inhibition was -15.4%.

Regarding `CCOC(=O)NC(=O)C(=CNc1cccc(OC)c1)C(=O)NC(=O)OCC`, the activity change, negative = inhibition was -21.8%.

Turning to `C[C@H]1Cc2c(COc3ccccc3)nc3c(c2CO1)CN(C(=O)NCc1ccco1)CC3`, the activity change, negative = inhibition was -1.13%.

As for `CCN(CC)C(=O)c1sc(NC(=O)c2ccco2)c(C#N)c1C`, the activity change, negative = inhibition is -18.8%.
